We go through 13 compounds from PubChem BioAssay.

Activity calls are given as the source filed them.

Test [1] in a line: binders of probe aFSTL3 on microarray, primary screen, stem cell growth factor project, biochemical, small-molecule microarray, fluorescence 635/667 (AID 1064).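 Further: measures binding of the biotinylated anti-FSTL3 antibody to printed compounds.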 The conditions noted are these: higher = more signal.
The nature of test [2]: binders from COS7 lysate, DM2A8 probe, primary screen, torsin A project, cell lysate, small-molecule microarray, fluorescence 635/667 (AID 1065). Conditions: higher = more signal, COS7 lysate expressing mutant human TOR1A.
Test [3] in a line: binders of probe aFGF2 on microarray, primary screen, stem cell growth factor project, biochemical, small-molecule microarray, fluorescence 635/667 (AID 1067).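 Further: measures binding of biotinylated aFGF2 protein to printed compounds on slides; z-score merges feature fluorescence and signal-to-noise across triplicate slides.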 Conditions: higher = more signal.
A short description of test [4]: binders of probe aFGF10 on microarray, primary screen, stem cell growth factor project, biochemical, small-molecule microarray, fluorescence 635/667 (AID 1071).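 Further: score merges 667 nm spot intensity and signal to noise from triplicate slides.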 The conditions noted are these: higher = more signal.
Test [5] deals with Neurogenic locus notch homolog protein 2 (Homo sapiens) (UniProt Q04721). Briefly: Notch2 binders on small-molecule microarrays, primary screen, biochemical, small-molecule microarray, 635 nm fluorescence, stem cell growth factors (AID 1073). Conditions: Notch2 binding, higher = more signal.
Chain of Neurogenic locus notch homolog protein 2 (Homo sapiens) (Q04721 whole entry, looked up, canonical isoform): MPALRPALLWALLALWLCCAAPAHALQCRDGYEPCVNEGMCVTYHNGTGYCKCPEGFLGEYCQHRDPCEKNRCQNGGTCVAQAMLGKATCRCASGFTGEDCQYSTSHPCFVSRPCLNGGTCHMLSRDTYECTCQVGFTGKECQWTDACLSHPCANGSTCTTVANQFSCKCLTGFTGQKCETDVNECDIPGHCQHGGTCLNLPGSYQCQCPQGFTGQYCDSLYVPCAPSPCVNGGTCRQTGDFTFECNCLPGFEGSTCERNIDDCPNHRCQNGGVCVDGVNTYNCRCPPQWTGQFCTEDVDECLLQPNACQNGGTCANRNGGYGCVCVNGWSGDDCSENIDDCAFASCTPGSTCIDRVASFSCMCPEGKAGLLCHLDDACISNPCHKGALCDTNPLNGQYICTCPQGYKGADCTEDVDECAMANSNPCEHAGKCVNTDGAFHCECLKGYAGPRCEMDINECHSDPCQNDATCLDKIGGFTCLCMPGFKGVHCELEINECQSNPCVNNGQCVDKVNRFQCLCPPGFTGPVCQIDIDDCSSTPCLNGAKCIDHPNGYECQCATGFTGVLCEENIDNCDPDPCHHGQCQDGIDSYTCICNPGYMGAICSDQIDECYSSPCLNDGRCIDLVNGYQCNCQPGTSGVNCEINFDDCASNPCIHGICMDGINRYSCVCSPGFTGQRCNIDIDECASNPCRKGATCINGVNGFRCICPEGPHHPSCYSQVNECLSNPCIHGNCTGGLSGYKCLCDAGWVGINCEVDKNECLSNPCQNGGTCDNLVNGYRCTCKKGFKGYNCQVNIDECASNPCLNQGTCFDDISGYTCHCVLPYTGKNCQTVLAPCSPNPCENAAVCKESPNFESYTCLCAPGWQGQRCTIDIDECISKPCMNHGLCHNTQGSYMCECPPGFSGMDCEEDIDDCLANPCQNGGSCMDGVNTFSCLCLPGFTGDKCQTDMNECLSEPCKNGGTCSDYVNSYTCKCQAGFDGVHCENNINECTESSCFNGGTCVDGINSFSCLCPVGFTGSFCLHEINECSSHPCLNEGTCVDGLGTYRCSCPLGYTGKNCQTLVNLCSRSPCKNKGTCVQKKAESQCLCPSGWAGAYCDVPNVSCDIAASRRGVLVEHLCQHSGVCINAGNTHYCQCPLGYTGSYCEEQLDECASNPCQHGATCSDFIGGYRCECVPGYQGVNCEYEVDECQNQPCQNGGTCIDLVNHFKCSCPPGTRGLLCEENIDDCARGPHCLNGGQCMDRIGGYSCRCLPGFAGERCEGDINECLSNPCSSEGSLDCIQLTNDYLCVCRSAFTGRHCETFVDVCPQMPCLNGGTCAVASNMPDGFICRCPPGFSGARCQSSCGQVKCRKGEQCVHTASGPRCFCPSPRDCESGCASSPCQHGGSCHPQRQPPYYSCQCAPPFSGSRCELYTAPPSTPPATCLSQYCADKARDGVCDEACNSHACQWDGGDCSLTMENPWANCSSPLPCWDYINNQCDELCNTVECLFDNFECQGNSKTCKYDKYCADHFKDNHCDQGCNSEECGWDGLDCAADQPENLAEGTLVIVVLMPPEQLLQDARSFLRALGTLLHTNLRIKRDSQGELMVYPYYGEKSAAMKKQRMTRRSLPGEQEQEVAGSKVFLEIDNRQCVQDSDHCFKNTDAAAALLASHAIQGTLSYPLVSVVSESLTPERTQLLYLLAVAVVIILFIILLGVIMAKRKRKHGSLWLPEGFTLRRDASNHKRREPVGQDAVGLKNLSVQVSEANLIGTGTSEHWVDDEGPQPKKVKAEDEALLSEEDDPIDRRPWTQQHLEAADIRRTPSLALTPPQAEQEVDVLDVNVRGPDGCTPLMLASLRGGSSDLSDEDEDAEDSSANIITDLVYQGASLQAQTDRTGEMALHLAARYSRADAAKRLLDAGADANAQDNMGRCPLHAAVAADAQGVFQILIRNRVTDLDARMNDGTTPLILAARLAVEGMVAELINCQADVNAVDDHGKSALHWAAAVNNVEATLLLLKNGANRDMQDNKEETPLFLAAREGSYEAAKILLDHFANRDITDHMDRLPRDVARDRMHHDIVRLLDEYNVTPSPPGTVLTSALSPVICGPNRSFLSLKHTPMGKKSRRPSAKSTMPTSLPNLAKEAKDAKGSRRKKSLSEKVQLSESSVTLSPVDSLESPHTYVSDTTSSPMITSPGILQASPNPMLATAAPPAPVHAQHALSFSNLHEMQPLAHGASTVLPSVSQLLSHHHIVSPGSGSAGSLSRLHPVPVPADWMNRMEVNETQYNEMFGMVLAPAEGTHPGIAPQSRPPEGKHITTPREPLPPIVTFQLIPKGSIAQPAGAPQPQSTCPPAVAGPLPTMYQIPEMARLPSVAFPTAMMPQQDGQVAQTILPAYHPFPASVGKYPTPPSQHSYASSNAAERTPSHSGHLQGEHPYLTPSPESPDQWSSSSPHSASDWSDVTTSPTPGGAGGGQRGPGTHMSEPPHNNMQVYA
Test [6] concerns the target Pro-neuregulin-1, membrane-bound isoform (Homo sapiens) (UniProt Q02297). Briefly: NRG1 binders on small-molecule microarrays, primary screen, psychiatric disease protein project, biochemical, small-molecule microarray, fluorescence 635/667 (AID 1075).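 Further: score combines 667 nm spot fluorescence with signal to noise.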 The conditions noted are these: NRG1 binding, 635 nm fluorescence, higher = more signal.
Test [7] relates to Neuregulin-1 EGF-like domain. Briefly: binders of neuregulin-1 EGF-like domain, primary screen, biochemical, small-molecule microarray, 635 nm fluorescence (AID 1081).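 Further: binding of the protein to compounds printed on small-molecule microarray slides.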 The conditions noted are these: small-molecule microarray binding, higher = more signal.
Test [8] in a line: FRG1 promoter luciferase signal modulators, primary screen, FRG1 inhibition for FSHD, cell-based, C2C12 myotubes, firefly/Renilla luciferase, luminescence (AID 1084). Conditions: higher = more signal, called active from +8 up or from −8 down.
Test [9] in a line: binders of probe aFST on microarray, primary screen, stem cell growth factor project, biochemical, small-molecule microarray, fluorescence 635/667 (AID 1086).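 Further: score merges 667 nm fluorescence with signal-to-noise of each printed compound spot.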 Conditions: higher = more signal.
Test [10] is described as follows: binders of probe aHhip on microarray, primary screen, stem cell growth factor project, biochemical, small-molecule microarray, fluorescence 635/667 (AID 1087).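 Further: score merges spot fluorescence at 667nm with spot signal to noise ratio.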 The conditions noted are these: higher = more signal.

Chain of Pro-neuregulin-1, membrane-bound isoform (Homo sapiens) (Q02297 whole entry, looked up, the tested form may be a part, canonical isoform): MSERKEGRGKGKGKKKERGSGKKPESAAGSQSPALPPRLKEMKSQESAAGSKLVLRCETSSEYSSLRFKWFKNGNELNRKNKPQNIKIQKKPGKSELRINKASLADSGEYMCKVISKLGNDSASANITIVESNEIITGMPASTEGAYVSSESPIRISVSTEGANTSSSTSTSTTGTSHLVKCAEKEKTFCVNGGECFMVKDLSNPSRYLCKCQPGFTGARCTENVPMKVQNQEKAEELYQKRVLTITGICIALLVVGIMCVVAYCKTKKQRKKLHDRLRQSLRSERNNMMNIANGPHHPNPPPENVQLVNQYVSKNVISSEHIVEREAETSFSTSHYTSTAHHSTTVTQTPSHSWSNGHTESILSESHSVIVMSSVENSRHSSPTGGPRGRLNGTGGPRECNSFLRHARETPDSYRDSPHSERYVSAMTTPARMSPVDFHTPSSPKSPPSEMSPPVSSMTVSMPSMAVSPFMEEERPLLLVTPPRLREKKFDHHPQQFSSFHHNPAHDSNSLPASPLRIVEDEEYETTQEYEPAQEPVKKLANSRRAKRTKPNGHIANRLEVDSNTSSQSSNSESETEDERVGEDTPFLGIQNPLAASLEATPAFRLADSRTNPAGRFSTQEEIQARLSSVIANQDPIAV

Turning to `C=C(CCCC)/C(=C/C[C@@H](OC(C)=O)c1ccc(CO)o1)c1cc(C(=O)OC)ccc1OC`, the composite z-score was -0.557 in test [1]; 0.273 in test [2]; -0.0985 in test [3]; 0.866 in test [4]; 0.621 in [5]; 1.01 in [6]. The composite z-score was 1.28 in test [7], 0.435 in test [9] and 0.0826 in test [10]. Moreover, the z-score in test [8] was -0.129 (inactive).
Consider `COc1cc(OC)c(C(O)C2C=CC3C(=O)N(c4ccccc4)C(=O)C3N2Nc2ccc(C#N)cc2)cc1Br` (stereo not given), for which the composite z-score in test [1] was 1.03; in test [2] it was -0.223; in test [3] it was 0.353; in test [4], 1.17; in [5] it was 1.31; in test [6] it was 1.75. In addition, the composite z-score was 1.34 in test [7], 1.73 in test [9] and 0.219 in [10]. Moreover, in test [8], the z-score is -0.647 (inactive).
In the case of `NCCCCCCNC(=O)[C@@H]1C[C@@H]2C(=O)N3CCC[C@H]3C(=O)N2[C@@H]1c1ccc(O)cc1`, the composite z-score in [1] is 0.327; in [2], -0.055; in test [3] it was -0.0006; in [4] it was 0.0841; in [5], 0.337; in test [6], 1.9. The composite z-score in test [7] was found to be 1.18; in [9] it was 1.1; in [10] it was 0.154. Besides, in test [8], the z-score is 0.15 (inactive).
`COc1ccc([Si](C)(C)[C@@H]2[C@@H](CCO)O[C@]3(C(=O)N(Cc4cccc(N5C(=O)c6cccc7cccc5c67)c4)c4ccccc43)[C@H]2C)cc1`: the composite z-score was 0.385 in test [1]; -0.106 in test [2]; -0.156 in test [3]; 0.691 in test [4]; -0.314 in [5]; 0.779 in [6]. Also, the composite z-score in test [7] was 0.966; in test [9], -0.0576; in [10], -0.236. In addition, the z-score in test [8] is -0.34 (inactive).
With `CN1C(=O)C2C(C1=O)C1C=C(c3ccc(CO)cc3)C2C(c2cccs2)N1Cc1cccc(OC(F)(F)F)c1` (stereo not given), the composite z-score is -0.16 in test [1]; 0.669 in test [2]; -0.109 in [3]; 0.432 in test [4]; 1.25 in test [5]; 1.87 in test [6]. Moreover, the composite z-score is 1.35 in test [7], 0.875 in [9] and 0.0505 in [10]. Moreover, the z-score in [8] is 0.785 (inactive).
For `C=CCOC(=O)[C@@H]1[C@H]2C(=O)O[C@H](c3ccccc3)[C@H](c3ccccc3)N2[C@H](c2ccc(OCCOC(=O)[C@H]3C[C@H]4C(=O)N[C@@H](CCCCNC(C)=O)C(=O)N4[C@H]3c3cccc(OCCO)c3)cc2)[C@@]12C(=O)Nc1ccc(I)cc12`, the composite z-score was -0.0066 in [1]; 0.99 in [2]; -0.0718 in [3]; 0.404 in [4]; 0.544 in test [5]; 0.851 in test [6]. Also, the composite z-score in [7] amounted to 1.28; in test [9] it was 0.252; in test [10], 0.0479. Further, the z-score in test [8] was 0.49 (inactive).
On to `NCCCCCCNC(=O)[C@H]1C[C@H]2C(=O)N[C@@H](Cc3ccccc3)C(=O)N2[C@H]1c1ccc(O)cc1`, for which the composite z-score in test [1] was 0.465; in [2], 0.399; in test [3], -0.0334; in [4], 0.0116; in test [5], 0.421; in test [6] it was 1.34. Besides, the figures for the composite z-score in test [7], in test [9] and in test [10] were 1.18, 0.377 and -0.196, respectively. For the same compound, in test [8], the z-score was 1.1 (inactive).
`CN(C)CCCNC(=O)[C@@]1(C)c2ccccc2C(=O)N(Cc2cc(C(F)(F)F)cc(C(F)(F)F)c2)[C@H]1c1ccc(CO)cc1`: the composite z-score in test [1] was -0.303; in [2] it was -0.401; in [3], -0.141; in test [4], -0.404; in test [5], -0.463; in test [6] it was -0.012. Further, the composite z-score is 0.538 in [7], -0.353 in test [9] and 0.192 in test [10]. For the same compound, the z-score in test [8] was 0.123 (inactive).
In the case of `CCOc1cc(C(O)C2C=CC3C(=O)N(C4CCCCC4)C(=O)C3N2Nc2ccc(OC)cc2)ccc1O` (stereo not given), the composite z-score in [1] came to 0.26; in [2], 0.456; in test [3], 0.0465; in test [4], 0.339; in test [5], 1.64; in test [6], 1.72. Also, the composite z-score in test [7] is 1.28; in test [9], 0.775; in test [10] it was -0.132. Also, the z-score in test [8] is 1.79 (inactive).
For `CCCc1cccc(=O)o1`, the composite z-score was -0.218 in [1]; -0.001 in test [2]; -0.112 in test [3]; 0.191 in test [4]; 0.168 in [5]; 0.785 in test [6]. Also, the composite z-score in test [7] was 1.24; in test [9], -0.278; in test [10] it was 0.155. In test [8], the z-score is 0.273 (inactive).
As to `COCCCNC(=O)[C@]1(Cc2ccccc2CN=[N+]=[N-])N=C(c2ccc(OCCCO)cc2)O[C@@H]1c1ccccc1`, the composite z-score in test [1] is -0.254; in test [2], 1.19; in test [3], 0.0788; in [4] it was 0.627; in test [5], 1.09; in test [6] it was 0.969. For the same compound, the composite z-score is 1.12 in test [7], 1.03 in test [9] and -0.0645 in test [10]. Also, the z-score in test [8] was -3.73 (inactive).
On to `COC(=O)[C@@]1(Cc2ccccc2)[C@H]2c3cc(C(=O)N4CCCC4)n(Cc4cc(F)cc5c4OCOC5)c3C[C@H]2CN1C(=O)c1ccccc1`, for which the composite z-score in test [1] was 0.752; in test [2] it was -0.234; in test [3], 0.356; in test [4], 0.762; in test [5], 1.73; in test [6] it was 1.1. In addition, the composite z-score in test [7] was 1.22; in [9] it was 0.929; in test [10] it was -0.0905. Also, the z-score in test [8] was -0.223 (inactive).
In the case of `C=C(C(=O)CC[C@H](OC(=O)c1cccnc1)c1cccc(OCCO)c1)C(C)C`, the composite z-score is 0.483 in [1]; 0.401 in [2]; -0.157 in test [3]; -0.195 in [4]; -1.26 in test [5]; -0.593 in [6]. For the same compound, the composite z-score in [7] was 0.484; in test [9], -0.809; in test [10], 0.238. Besides, the z-score in test [8] was 0.243 (inactive).
